Rows were chosen to be rich in hits. Some 0.95% of all compounds tested hit in one or more screens of this group.
Tb PYK inh = qHTS of Trypanosoma Brucei Inhibitors; hit rate 0.12% among 410,000; Potency, µM (series often up to 76.8 µM), most hits filed as inhibitors; AID 624173, 2012; TbPYK enzyme, Kinase-Glo Plus ATP luminescence, 45 min; also: nearly all actives have a fitted effect of over 50% in size
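Readout: single end-point luminescence (Kinase-Glo Plus, 10 min). Reaction conditions were TbPYK/substrate plus 130 uM ADP, 45 min at RT, pH 7.2 TEA buffer. No-enzyme wells served as controls, and data were normalized before concentration-response fitting.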
LmPK inh = qHTS Assay for Inhibitors of Leishmania Mexicana Pyruvate Kinase (LmPK); Q27686; purified LmPK, Kinase-Glo ATP luminescence, 1 h; Potency, µM (top dose mostly 57.5 µM), usual class: inhibitors; hit rate 0.37% among 290,000; AID 1721, 2009
Target sequence (Q27686 whole entry, looked up): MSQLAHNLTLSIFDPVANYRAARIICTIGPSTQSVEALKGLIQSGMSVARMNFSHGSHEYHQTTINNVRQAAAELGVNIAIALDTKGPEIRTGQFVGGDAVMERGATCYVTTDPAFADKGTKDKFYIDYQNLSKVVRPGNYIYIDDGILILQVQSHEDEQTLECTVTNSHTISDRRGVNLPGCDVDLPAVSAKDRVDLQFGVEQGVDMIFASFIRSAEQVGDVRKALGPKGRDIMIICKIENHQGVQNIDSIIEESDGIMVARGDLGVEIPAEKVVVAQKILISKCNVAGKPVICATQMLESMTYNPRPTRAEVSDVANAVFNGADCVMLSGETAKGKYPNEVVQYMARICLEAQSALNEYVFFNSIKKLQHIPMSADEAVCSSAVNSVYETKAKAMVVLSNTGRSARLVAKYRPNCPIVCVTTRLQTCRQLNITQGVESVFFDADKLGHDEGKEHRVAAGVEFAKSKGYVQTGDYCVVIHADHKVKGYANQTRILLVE
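Kinase-Glo luminescence read after 1 h RT reaction of 0.1 nM LmPK with 0.5 mM PEP and 0.1 mM ADP. Activity scaled between uninhibited and enzyme-free controls.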
RE007 growth inh = qHTS Assay for Inhibitors of the HIV-1 protein Vpr. S. pombe RE007 Vpr strain, BacTiter-Glo ATP luminescence, 24 h. Potency, µM (titrated, usually from 92.2 µM), most hits filed as inhibitors. hit rate 0.21% among 360,000. AID 651644, 2012; active = well fitted falling curve with a large enough effect; inconclusive = small, poorly fitted or top-dose-only effect; inactive = no such curve, though single readings can be large or run the other way; also: nearly all actives have a fitted effect of over 50% in size
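Fission yeast strain RE007, carrying one chromosomally integrated HIV-1 vpr copy, was seeded at OD 0.01 in PMG+AL medium with 23 nL pinned compound. After 24 h at 30 °C and 99% humidity, viability was read by BacTiter-Glo luminescence.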
Giardia FBPA inh = qHTS Assay for Inhibitors of Fructose-1,6-bisphosphate Aldolase from Giardia Lamblia; purified Giardia FBPA; Potency, µM (series often up to 59.6 µM), usual class: inhibitors; hit rate 0.71% among 290,000; AID 2451, 2010; also: nearly all actives have a fitted effect of over 55% in size
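40 nM FBPA preincubated 10 min at RT with compound (up to 57.5 uM final), then substrate plus GAPDH/TPI/NAD/arsenate coupling and diaphorase/resazurin added. Fluorescence read after 20 min at RT, 525/598 nm.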
Numbers stand for hits; 0 = inactive; ? = inconclusive; - = no result given; [ ] = another dose, or the depositor's remark. Unless noted, calls follow the shape of the dose curve; as a rule, active = well fitted curve in the direction sought with a large enough effect; inconclusive = small, poorly fitted or top-dose-only effect, or another doubt; inactive = no such curve, though single readings can be large; an effect the other way counts as inactive or inconclusive.

SMILES	Tb PYK inh	LmPK inh	RE007 growth inh	Giardia FBPA inh
C[C@@H]1C[C@H]2[C@@H]3CCC4=CC(=O)C=C[C@]4(C)C3(F)[C@@H](O)C[C@]2(C)[C@@]1(O)C(=O)CO (stereo partly specified)	0	-	-	-
COc1ccc(/C=C2\CCc3ccccc3C2=O)cc1OC	0	0	0	0
CCCOc1ccc(N)cc1N	0	0	0	0.4µM
O=C1CC(N2CCCCCC2)C(=O)N1c1ccc2c(c1)OCO2 (stereo unspecified)	0	0	6.31µM	0
CCOCCc1nnc(NC(=O)C(=O)c2cc(C)n(-c3cccc(C)c3)c2C)s1	0	-	-	-
COc1ccccc1N=c1oc2cc(O)ccc2cc1C(N)=O	0	0	8.9µM	0
CCc1ccn2cc(-c3cc(-c4ccccc4)no3)nc2c1	0	16µM	0	0
CCOC(=O)Cn1nc(-c2ccccc2)nc1-c1ccccc1	0	0	0	0
Cc1cccc(N2C(=O)CC(=O)NC2=O)c1	0	0	0	0
Cc1cccc(N2C(=O)C=CC2=O)c1	?	-	8.91µM	-
COC(=O)c1ccc(O)cc1	0	0	0	0
O=C(CSc1nnc(-c2ccc(O)cc2)o1)Nc1ccccc1Br	0	0	0	0
COc1cccc(C2=Nn3c(nnc3-c3ccccc3C)SC2)c1	-	-	-	10µM
CCC1=C(c2ccc(OC)cc2)CCC(C(=O)O)C1C (stereo unspecified)	0	-	0	-
COc1ccc(NC(=O)c2nc3ccccc3s2)cc1	0	16µM	0	0
Cc1ccc(-n2c(C3CC3c3ccc(Cl)cc3)n[nH]c2=S)cc1 (stereo unspecified)	?	7.9µM	0	0
CCCCc1ccc(C(=O)O)nc1	0	-	0[18.4 µM]	16µM
CC(c1ccccc1)C1C(C#N)=C(N)OC2=C1C(=O)CC(C)(C)C2 (stereo unspecified)	-	0	0[3.69 µM]	0
CCOC(=O)C(CC(=O)Nc1nc(C(C)=O)c(C)s1)C(C)c1ccccc1 (stereo unspecified)	0	0	0	0
CCOC(=O)[C@]12Cc3cc(Cl)ccc3[C@H]1N(C1CCCCC1)C(=O)c1cc(OC)ccc12	0	-	63.1µM	-
CC1(C)N(O)C(c2ccc(C(=O)O)cc2)=[N+]([O-])C1(C)C	-	-	-	40µM
COC(=O)c1ccc(N2C(=O)CC(N3CCN(c4ccccc4)CC3)C2=O)cc1 (stereo unspecified)	0	-	?	-
Cc1cc(C)c2c(=O)n3c(nc2c1)C(CC(C)C)NC(=O)c1cccnc1-3 (stereo unspecified)	0	-	0	-
COc1ccc(C(=O)Nc2ccc(N3CCCC3)cc2)cc1OC	?	?	0	0
Cc1ccc(O)c(C(=O)c2cnn(C(=O)Cc3csc(C)n3)c2)c1	0	0	25µM	0
SMILES	Tb PYK inh	LmPK inh	RE007 growth inh	Giardia FBPA inh
CC(=O)Nc1ccc2c(c1)Cc1ccc(Cl)cc1-2	0	-	0	-
COc1ccc(OC)c(N2C(=O)NC(=O)/C(=C/c3ccc([N+](=O)[O-])s3)C2=O)c1	?	?	0	13µM
Cc1ccc(C2CC2c2n[nH]c(=S)n2-c2ccc(C)cc2)cc1 (stereo unspecified)	?	11µM	0	0
CC(=O)Oc1ccc(/C=C2/CCc3ccccc3C2=O)cc1	?	14µM	?	0
N#Cc1c2ccc(O)cc2n2ccccc12	0	0	0	?
Cc1cc(C)n(C)c(=O)c1C#N	0	0	0	0
O=C(Nc1ccccc1)c1nnsc1S(=O)c1ccc(Cl)cc1 (stereo unspecified)	?	0	2.8µM	0
Cc1nnc(SCC(=O)N2CCN(c3ccccc3)CC2)n1C1CC1	0	-	0	-
COc1cc(N=Nc2ccc(C)cc2S(N)(=O)=O)c(C)cc1N	0	-	0	-
Cc1ccc(/C=N/NC(=O)NC2CCCCC2)o1	0	0	0	0
O=C(O)c1ccc(Br)cn1	0	0	0	?
CCC(=O)N1N=C(c2ccc(Cl)cc2)CC1c1ccco1 (stereo unspecified)	0	0	0	0
N/C(=N\OC(=O)c1ccccc1Cl)c1ccccc1	0	14µM	0	0
CN[C@H]1C[C@@H](N)[C@H](O)[C@@H](O[C@@H]2O[C@H](CO)[C@H](O)[C@@H]3O[C@]4(O[C@@H]23)O[C@H]([C@@H](N)CO)[C@H](O)[C@@H](O)[C@H]4O)[C@@H]1O	0	-	-	-
COc1ccc(C(=O)N/N=C/c2ccc(N3CCOCC3)o2)cc1OC	31.6µM	?	0	?
O=C(CN1C(=O)C(=O)N(Cc2ccco2)C1=O)Nc1ccccc1	0	-	0	-
COc1cc(Cl)c(C)cc1NC(=O)CSc1cc(=O)n(C)c2cc(Cl)ccc12	0	-	-	-
O=[N+]([O-])C1=CC=C2C(=NC3(CCCCC3)N2O)C1=NCCO	0	0	0	7.06µM
COc1ccc(N2C(=O)CC(N3CCCC4CCCCC43)C2=O)cc1 (stereo unspecified)	0	0	7.08µM	0
CCOC(=O)C1CCN(CC(=O)Nc2cc(S(=O)(=O)N3CCCCC3)ccc2Cl)CC1	0	-	0	-
O=C(Nc1ccccc1)c1cn2ccccc2n1	0	16µM	0	0
CC1(C(=O)NCCCN2CCCC2=O)CCN1CCc1ccccc1 (stereo unspecified)	0	-	0[18.4 µM]	-
O=[N+]([O-])c1ccc2c(c1)N([O-])C1(CCCCC1)[N+]2=O	?	0	0	7.9µM
COC(=O)c1cc(Br)c(=O)n(CCc2ccccc2)c1	0	0	0	0
CCOc1ccc(NC(=O)C(c2ccccn2)N(C(=O)CCl)c2ccc(OCC)cc2)cc1 (stereo unspecified)	0	0	0	?
SMILES	Tb PYK inh	LmPK inh	RE007 growth inh	Giardia FBPA inh
CO[C@@]1(NC(=O)CSC(F)F)C(=O)N2C(C(=O)O)=C(CSc3nnnn3CCO)CO[C@@H]21	0	-	-	-
O=C(N/N=C/c1ccc(O)c(O)c1)N/N=C/c1ccc(O)c(O)c1	0	0	0	0
CC[C@@H]1OC(=O)C[C@H](O)[C@@H](C)[C@@H](O[C@H]2O[C@@H](C)[C@H](O[C@@H]3C[C@](C)(O)[C@H](O)[C@@H](C)O3)[C@@H](N(C)C)[C@@H]2O)[C@@H](C=O)C[C@@H](C)C(=O)/C=C/C(C)=C[C@@H]1CO[C@H]1O[C@@H](C)[C@H](O)[C@H](OC)[C@@H]1OC	0	-	-	-
CCOc1cc(C=O)ccc1OCCn1c([N+](=O)[O-])cnc1C	0	0	0	0
COc1ccc(C(=O)Nc2ccc(NC(=O)c3ccccn3)cn2)cc1	0	0	0	0
O=C(Nc1ccccn1)c1sc2cc([N+](=O)[O-])ccc2c1Cl	?	0	0	0
Cc1ccc(NC(=O)CSc2nc(=O)n(Cc3cccnc3)c3c2CCC3)cc1F	0	-	-	-
Cc1nonc1C(=O)N/N=C/c1ccc(O)c(O)c1	?	13µM	?	?
Cc1csc(NC(=O)c2cn3ccccc3n2)n1	?	14µM	?	?
O=C(CCSc1ccccn1)c1ccccc1	0	0	25µM	0
CSc1ccc(CN2C(=O)C(C)ON=C2c2ccccc2F)cc1 (stereo unspecified)	0	-	0[18.4 µM]	-
CC(C)Cn1c(C23CC4CC(CC(C4)C2)C3)n[nH]c1=S	?	25µM	0	0
O=C1CC(N2CCSCC2)C(=O)N1c1ccc(F)cc1 (stereo unspecified)	0	0	25.1µM	0
CC(C)(C)C(=O)OCOC(=O)C1N2C(=O)CC2S(=O)(=O)C1(C)C (stereo unspecified)	0	-	-	-
CCCCC#Cc1ccccc1CC(=O)Nc1ccccc1	0	0	0	0
COc1ccc(C(=O)Nc2ccc(N3CCOCC3)cc2)cc1OC	0	15.8µM	?	0
CC1(C)CC(=O)C2=C(C1)OC(N)=C(C#N)C2C#Cc1ccccc1 (stereo unspecified)	0	0	5.62µM	0
CN=C1C([N+](=O)[O-])=CC=C2C1=NC1(CCCCC1)N2O	0	0	0	5µM

Assay outcomes: PubChem, National Center for Advancing Translational Sciences (NCATS)
